Here are results for 92 molecules from PubChem BioAssay AID1892 (NMMLSC, 2009).

Molecules are shown by their SMILES. Among all 5,900 compounds or so, about 140 (2.4%) were called active. The full list was thinned out, with actives kept by preference. A number with no mark means an inactive call. Rule as the data show it: active = binding response below about 16% or above about 210%; inactive = in between.

In the experiment the target is Mitogen-activated protein kinase kinase kinase 2 (Homo sapiens) (UniProt Q9Y2U5). The experiment in a line: modulators of MEK5 binding to wildtype MEKK2, confirmation, biochemical, single concentration, multiplex bead flow cytometry (AID 1892). The following applies: Alexa488-MEK5 binding to MEKK2 WT, at 10 µM, actives lie on both sides.
Regarding `CN(C)c1ccc(/C=C2\NC(=S)N(Cc3ccccc3)C2=O)cc1`, the binding response (% of control) was 86%.
As for `Cc1cnc(NC(=O)Cn2cnc3c2c(=O)n(C)c(=O)n3C)s1`, the figure is 96%.
Regarding `COc1ccc(NC(=O)Cn2nnc(C(=O)NCCc3ccc(OC)c(OC)c3)c2N)cc1`, the binding response (% of control) was 98%.
As for `CN(Cc1ccccc1)CC(O)COc1ccc(CNCc2cc3ccccc3s2)cc1` (configuration not stated), the binding response (% of control) was 129%.
`Cc1cccc(CSc2nnc(C)c(=O)n2N)c1`: the binding response (% of control) was 100%.
As for `CCOC(=O)c1cc2c(nc1NC(=S)Nc1ccccc1)CC(C)(CC)OC2` (configuration not stated), the figure is 101%.
Take `FC(F)(F)c1nc(-c2ccccc2)ncc1-c1nnnn1-c1ccccc1`: the binding response (% of control) is 96%.
`CSCC[C@H](NC(=O)CCCn1nnc2ccccc2c1=O)C(=O)O`: the binding response (% of control) was 105%.
As for `CCN(CC)CCC(c1ccc2c(c1)OCO2)c1c(OC)cc(OC)c2c(-c3ccccc3)cc(=O)oc12` (configuration not stated), the binding response (% of control) was 134%.
As for `COc1ccc(CCNC(=O)CSc2nnc3ccc(-c4ccncc4)nn23)cc1`, the binding response (% of control) is 102%.
As for `COC(=O)C1=NN(c2ccccc2)C2C(=O)N(c3ccccc3OC)C(=O)C12` (configuration not stated), the figure is 97%; as for `O=C(NCCCN1CCCCCC1)C1CC(=O)N(C2CCCC2)C1` (configuration not stated), 1% [inhibitor] (active).
As for `CCN(CC)CCCNC(=O)c1ccc2c(=O)n(Cc3ccc4c(c3)OCO4)c(=S)[nH]c2c1`, the figure is 128%; as for `CCCCCCCCCCOC(=O)Cn1c(COc2ccc(C)cc2)[n+](C)c2ccccc21`, 217% (active).
On to `Cc1onc(-c2ccccc2Cl)c1C(=O)OCC(=O)c1ccccc1`, for which the binding response (% of control) is 94%.
As for `COc1ccccc1N1CCN(CCCCOc2ccc(F)cc2)CC1`, the figure is 109%.
As for `O=C(NCC1CCCCC1)c1cc(S(=O)(=O)N2CCCCC2)ccc1N1CCOCC1`, the binding response (% of control) was 87%.
As for `Cc1ccc(C(=O)NC(=S)Nc2ccc3[nH]c(=O)[nH]c3c2)cc1C`, the figure is 101%; as for `COC(=O)c1cc(NC(=O)c2cc(C(C)(C)C)nn2Cc2cccc(C)c2)ccc1N1CCOCC1`, 102%.
Consider `O=C(Nc1ccc(Cl)cn1)c1cnn2cccnc12`, for which the binding response (% of control) was 108%.
In the case of `C#CCOCCOCCOCCNc1nc(N2CCN(C(=O)[C@H](CCCCN)n3cc([C@@H](N)C(C)CC)nn3)CC2)nc(N2CCN(C(=O)[C@H](Cc3ccc(O)cc3)n3cc([C@@H](N)C(C)CC)nn3)CC2)n1` (some centres not stated) it was 183%.
In the case of `CCCCN1C(=O)/C(=C(/C#N)C(N)=O)c2ccccc21` it was 102%; in that of `Cc1cccc(-c2ncc(CN3CCC(CO)(CCCc4ccccc4)CC3)cn2)c1`, 131%; in that of `O=C(NCc1ccccc1Cl)NC(=O)c1csc([N+](=O)[O-])c1`, 104%.
In the case of `CC1(C)OC(=O)N2CCc3ccccc3C21C` (configuration not stated) it was 101%.
On to `CCCCNC(=O)N1CCCC(N(C)CCc2ccc(OC)c(OC)c2)C1` (configuration not stated), for which the binding response (% of control) is 103%.
As for `COc1ccc(CCn2c(NN=C3CCCC3)nc3c2c(=O)[nH]c(=O)n3C)cc1`, the figure is 102%; as for `O=C1Nc2ccc(Br)cc2/C1=N/N=C/C1=C(N2CCOCC2)C(=C\c2ccccc2)/CC1`, 47%.
In the case of `O=C(NC1CCN(Cc2ccccc2)CC1)c1cc(Br)c(Br)[nH]1` it was 128%; in that of `CCCc1nnc(SCC(=O)N2C(C)CCCC2C)n1CC` (configuration not stated), 110%; in that of `CC(C)(C)c1nnc(NC(=O)C2c3ccccc3Oc3ccccc32)s1`, 93%.
As for `C/C=C/c1ccc(OCCCCN2CCC(C)CC2)c(OC)c1`, the figure is 109%; as for `CCOc1ccc(S(=O)(=O)NCCCn2ccnc2)cc1NC(C)=O`, 100%; as for `CCCN(CCC)c1nc2c(C)cccn2c(=O)c1/C=C1/SC(=S)N(Cc2ccco2)C1=O`, 85%.
Turning to `CCO[C@H]1OC(C(=O)N2CCOCC2)=C[C@@H](c2ccc3c(c2)OCO3)[C@@H]1CCCO`, the binding response (% of control) was 101%.
In the case of `Cc1nc2cc(S(=O)(=O)C(F)(F)F)ccc2s1`, the binding response (% of control) is 106%.
In the case of `CCOC(=O)c1sc2nc(C)nc(SCC(N)=O)c2c1C` it was 102%.
As to `CCN(CC)CCOc1ccc2c(c1)C(=NNC(=O)c1ccccn1)c1cc(OCCN(CC)CC)ccc1-2`, the binding response (% of control) is 210% (active).
As for `C[C@H]1CCC(=O)N([C@H](CSc2ccccc2)Cc2ccccc2)CC1`, the figure is 111%.
With `CNC(=O)/C(=C\C=C\c1ccccc1)NC(=O)c1ccc([N+](=O)[O-])cc1`, the binding response (% of control) is 99%.
Turning to `COc1cc(Br)c(-c2sc(Nc3ccccc3)n[n+]2-c2ccccc2)cc1OC`, the binding response (% of control) is 134%.
Consider `CCN1CCN(c2nc(Nc3cc(OC)ccc3OC)nc(Nc3cc(OC)ccc3OC)n2)CC1`, for which the binding response (% of control) was 148%.
In the case of `CN(C)CCCNC(=S)N1CCN(c2nc(-c3ccccc3)cs2)CC1` it was 108%; in that of `COc1cccc(NC(=S)NCCCN2CCOCC2)c1`, 109%; in that of `COc1cccc(OC)c1C(=O)Nc1ccc(Cc2ccncc2)cc1`, 100%.
As for `O=C(Cc1cccs1)N/N=C/c1ccc(OCc2ccccc2)cc1`, the figure is 101%.
In the case of `CCOc1cc(C(=O)OCC(=O)Nc2cccc(C)c2)ccc1OCC(=O)N1CCOCC1` it was 106%; in that of `Cc1ccc2c(C)c(C(=O)N3CCN(c4ccncc4)CC3)oc2c1C`, 161%; in that of `Cc1ccc(N(CCC(=O)O)S(=O)(=O)c2cccc(C(F)(F)F)c2)cc1`, 102%.
On to `CCC(C)OC(=O)C(C)Oc1ccc(-c2ccccc2)cc1` (configuration not stated), for which the binding response (% of control) is 106%.
For `CCNC(=O)CSc1nc(-c2ccccc2)cs1`, the binding response (% of control) is 99%.
In the case of `O=C(CC1SCCNC1=O)Nc1ccc(Cl)c(Cl)c1` (configuration not stated) it was 104%.
In the case of `C=C(C)C1CC=C(C)/C(=N\NC(=O)CNc2ccccc2OC)C1` (configuration not stated) it was 107%; in that of `Cn1c(=NC(=O)CSCC(=O)N2CCCCC2)sc2ccccc21`, 103%; in that of `COc1cccc(Nc2ncccc2C(=O)O)c1`, 97%.
Take `CCOC(=O)c1c(NC(=O)c2ccc(S(=O)(=O)N(C)CC3CCCO3)cc2)sc2c1CC(C)(C)NC2(C)C` (configuration not stated): the binding response (% of control) was 121%.
Turning to `Cc1cc(Cl)ccc1OCc1nc(-c2ccncc2)no1`, the binding response (% of control) is 80%.
Take `O=C(Nc1ccc2ccccc2c1)Nc1ccc2snnc2c1`: the binding response (% of control) was 155%.
As for `CNC(C)C#Cc1ccc2sc3cc(OC)c(OC)cc3c(=O)c2c1` (configuration not stated), the figure is 128%; as for `O=C(CCCO)N/N=C/c1cc(Br)ccc1O`, 106%; as for `O=C(O)CCCC(=O)Nc1ccc(Oc2cccc(C(F)(F)F)c2)nc1`, 106%.
In the case of `N=C1/C(=C/c2cccn2-c2cccc([N+](=O)[O-])c2)C(=O)N=C2SC=CN12` it was 99%; in that of `Cc1cn(COC/C=C/c2ccccc2)c(=O)[nH]c1=O`, 103%.
As to `COc1cccc(OCC(=O)NNC(=O)c2cnccn2)c1`, the binding response (% of control) was 98%.
As for `COC(=O)c1c(NC(=O)COC(=O)[C@@H](NS(=O)(=O)c2ccccc2)C(C)C)sc2c1CCC2`, the figure is 96%; as for `c1ccc(CN2CCC(N=C3NN=C(c4ccc5c(c4)OCCO5)CS3)CC2)cc1`, 164%.
In the case of `CCCCn1c(SCC(=O)NCCc2ccc(OC)c(OC)c2)nc2c1c(=O)n(C)c(=O)n2C` it was 103%; in that of `Cc1ccccc1-c1ccc(Nc2ccc(C(=O)N3CCOCC3)cc2)nn1`, 103%.
As to `COc1ccc(S(=O)(=O)Nc2ccc3oc(C)c(C(C)=O)c3c2)cc1`, the binding response (% of control) was 95%.
In the case of `Cc1noc(C)c1S(=O)(=O)N(C)Cc1ccccc1` it was 105%; in that of `Cc1no[n+]([O-])c1COc1ccccc1/C=C1\NC(=S)NC1=O`, 99%.
For `CCCCCCCCCCOC(=O)Cn1c(COc2cccc(OC)c2)[n+](C)c2ccccc21`, the binding response (% of control) was 257% (active).
With `COc1ccccc1NC(=S)N1CCN(c2ccc(F)cc2)CC1`, the binding response (% of control) is 100%.
As for `Cc1ccc(C(=O)N/C(=C/c2ccco2)C(=O)NCCc2c[nH]c3ccccc23)cc1C`, the figure is 101%; as for `Cc1cccc(OCCNC(=O)CSc2ccc(C(F)(F)F)cc2[N+](=O)[O-])c1`, 104%.
In the case of `CCOc1ccc(S(=O)(=O)N(CC(=O)O)c2ccccc2)cc1` it was 103%; in that of `CC(=O)N1CCN(S(=O)(=O)c2ccc(C)c([N+](=O)[O-])c2)C1C(C)C` (configuration not stated), 97%.
As for `O=C(O)c1cc(Cl)c(Cl)cc1C(=O)Nc1cccc2ncccc12`, the figure is 99%.
Consider `CCOC(=O)c1c(Cc2ccc(Cl)cc2)c[nH]c1C`, for which the binding response (% of control) was 105%.
As for `CCN(CC)C(=O)CC(c1ccc2c(c1)OCO2)c1c(OC)cc(OC)c2c(-c3ccccc3)cc(=O)oc12` (configuration not stated), the figure is 99%.
In the case of `O=C(c1cnn(-c2ccc(Cl)cc2)c1)c1ccccc1O` it was 112%; in that of `O=C(O)c1cccnc1NC1CCCC1`, 109%.
As for `O=C(NC1CCN(Cc2ccccc2)CC1)c1ccc(Oc2cc(Cl)cc(Cl)c2)o1`, the figure is 138%.
On to `Clc1ccc(-c2nnc(SCc3nc4ccccc4s3)o2)cc1`, for which the binding response (% of control) is 98%.
As for `Cc1ccc(C)c(CN2CCC(CNC(=O)Nc3ccc(C)c(F)c3)CC2)c1`, the figure is 146%; as for `Cc1[nH]c2ccc(S(N)(=O)=O)cc2c1C`, 97%.
In the case of `COc1ccc(CNC(=O)C2CCN(S(C)(=O)=O)CC2)cc1` it was 103%.
In the case of `COc1ccc(C(=O)C[n+]2ccc(C)cc2)cc1` it was 104%.
`CC(C)(C)NC(=O)c1cccc(NC(=O)Cc2ccc(Br)cc2)c1`: the binding response (% of control) was 100%.
Take `CN1CCN(/N=C/c2ccc(C#N)cc2)CC1`: the binding response (% of control) is 92%.
As for `COc1cccc(CNCCc2c[nH]c3ccccc23)c1OCc1ccccc1F`, the binding response (% of control) is 131%.
Turning to `O=c1c2ccccc2c(-c2ccccc2)nn1Cc1ccccc1`, the binding response (% of control) was 100%.
